Screens as filed in PubChem.
GAA850 FXN act: FXN promoter activators, primary screen, cell-based, luciferase luminescence, HEK293 lucGAA850; HEK293 lucGAA850 FXN promoter luciferase reporter, 24 h; percent of 10 µM SAHA response; activation, % at 6 µM; AID 540364, 2011; hit rate 0.56% among 360,000;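 active = activation above the average of all compounds screened plus 3 SD, cutoff fixed separately per campaign, cut at about 7.5% in these data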;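 also: 0% = DMSO wells and 100% = 10 µM SAHA wells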
MITF TRPM1 HTS: activators of MITF-driven TRPM1 promoter reporter, primary screen, cell-based, SK-MEL-5, luciferase, single point; SK-MEL-5 TRPM1-promoter luciferase, 24 h; % of positive control, neutral wells = 0; AID 588334, 2011; hit rate 0.75% among 300,000; activation, % at 12.5 µM;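 active = mean activation of at least 80% with every replicate also reaching 80%; inconclusive = mean reaches 80% but some replicate falls short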;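 also: 0% = neutral control wells and 100% = parthenolide positive control wells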
Wnt bcat act: Wnt/beta-catenin pathway activators, primary screen, cell-based, plate reader, single point; Wnt/beta-catenin reporter cell assay, activator; activation, % at 9.35 µM; hit rate 1.2% among 300,000; in the data active = activation above about 30%, passing the limit was not always enough; inconclusive = no clear call, values can overlap the other calls;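 also: 0% = neutral control wells and 100% = positive control wells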
esBAF inh: Bmi1 luciferase reporter increase in mESCs, primary screen, esBAF inhibitor project, mouse ES cells, Bmi1 luciferase knock-in, single point | 24 h; 100% = twice the neutral-well signal | reporter increase, % at 12.5 µM | hit rate 2% among 350,000; in the data active = activation above about 40%; inconclusive = no clear call, values can overlap the other calls;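 also: 0% = median of the plate's neutral control wells and 100% = double that signal; a rise in the Bmi1 reporter signal indicates esBAF inhibition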
AHR activator: AHR activators, primary screen, cell-based, luminescence, luciferase reporter, human; hit rate 2.5% among 320,000; Aryl hydrocarbon receptor (Homo sapiens), P35869; activation, % at 5 µM; AID 2796, 2010; AHR-responsive luciferase reporter cells; in the data active = activation above about 47%;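 also: 0% = vehicle wells and 100% = reference agonist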
Target sequence (P35869 whole entry, looked up): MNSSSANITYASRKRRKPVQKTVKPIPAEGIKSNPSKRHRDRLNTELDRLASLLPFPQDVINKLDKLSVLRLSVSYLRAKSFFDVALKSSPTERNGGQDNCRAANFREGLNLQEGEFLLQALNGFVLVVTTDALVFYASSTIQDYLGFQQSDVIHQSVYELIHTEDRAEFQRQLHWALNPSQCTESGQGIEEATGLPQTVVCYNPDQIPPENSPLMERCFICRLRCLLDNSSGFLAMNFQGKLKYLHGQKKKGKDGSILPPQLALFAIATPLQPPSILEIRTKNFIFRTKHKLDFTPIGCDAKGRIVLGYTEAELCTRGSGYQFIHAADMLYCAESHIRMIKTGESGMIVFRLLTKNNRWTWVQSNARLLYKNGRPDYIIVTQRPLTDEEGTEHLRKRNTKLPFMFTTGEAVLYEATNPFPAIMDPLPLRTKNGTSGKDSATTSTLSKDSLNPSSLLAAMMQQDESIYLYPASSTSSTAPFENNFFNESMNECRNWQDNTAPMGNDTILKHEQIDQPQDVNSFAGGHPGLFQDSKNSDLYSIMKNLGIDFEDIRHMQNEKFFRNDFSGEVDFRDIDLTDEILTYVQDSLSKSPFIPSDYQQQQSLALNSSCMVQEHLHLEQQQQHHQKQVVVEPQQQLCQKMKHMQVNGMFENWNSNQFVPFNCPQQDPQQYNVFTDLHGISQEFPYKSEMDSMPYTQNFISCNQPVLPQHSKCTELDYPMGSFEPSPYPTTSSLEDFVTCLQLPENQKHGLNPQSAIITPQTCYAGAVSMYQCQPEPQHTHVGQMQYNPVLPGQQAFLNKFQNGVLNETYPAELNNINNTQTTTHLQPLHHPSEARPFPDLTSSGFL
* hit, by the source's call; ? = inconclusive; / = no result shown. Sampled rows, rich in hits. Any-hit rate of the full collection: about 4.2%.

SMILES	GAA850 FXN act	MITF TRPM1 HTS	Wnt bcat act	esBAF inh	AHR activator
CCOC(=O)N1CCN(C(=O)CSCC(=O)Nc2nc(-c3ccc4c(c3)OCO4)cs2)CC1	2	17	0	?	63*
CCN(CC)C(=O)/C=C/c1ccccc1	0	35	10	/	5
O=C(N[C@@H]1CC[C@@H](CCn2cc(-c3ccccn3)nn2)O[C@@H]1CO)c1cccnc1	/	/	/	3	/
C/C(=N\Nc1nc(-c2ccccc2)cs1)c1cccs1	-5	10	-5	/	26
O=C(NC(=S)NCC1CCCO1)c1ccc(Cl)cc1 (stereo not drawn)	6	88*	2	/	12
C[C@H](CO)N1C[C@H](C)[C@H](CN(C)S(C)(=O)=O)Oc2ccc(NC(=O)Nc3ccc(C(F)(F)F)cc3)cc2C1=O	/	/	/	-2	/
COc1ccc2[nH]c(N=Nc3ccccc3C)c(O)c2c1	4	11	/	/	65*
CCOc1ccccc1C(=O)Nc1ccc2c(c1)C(=O)NC2=O	1	9	-1	3	47*
O=C(C[C@H]1C=C[C@H](NC(=O)c2ccccc2)[C@H](CO)O1)Nc1ccc(-c2ccccc2)cc1	/	/	/	8	/
CO[C@H]1CC[C@H]2CCOc3ccc(C#N)cc3C(=O)N(C)[C@@H](C)C(=O)N(C)C[C@H]1O2	/	/	/	3	/
COc1ccc2cc(N3CCCC3=O)ccc2c1	2	42	4	48*	/
Cc1ccc(COc2ccc(/C=N/O)cc2)cc1	4	42	31*	/	1
CCN1CCN(c2ccc(NC(=O)c3cccc(N4CCCC4=O)c3)cc2)CC1	2	5	21	60*	1
CCCC#Cc1ccc2c(c1)O[C@H](CN(C)C(=O)Nc1ccccc1F)[C@@H](C)CN([C@@H](C)CO)S2(=O)=O	/	/	/	5	/
Cc1ccc(-c2nc3cnccn3c2Nc2ccc3c(c2)OCO3)cc1	2	-3	2	-1	56*
COc1ccc(OC)c(NC(=O)c2cccnc2)c1	1	1	0	-6	7
COc1ccc(-c2nnc3c4ccccc4c(C)nn23)cc1	7	18	47*	72*	20
C/C(=C\c1ccccc1)C(=O)Nc1ccc(Cl)cn1	3	/	33*	8	-1
CCOc1ccc(NC(=O)C(=S)NC2CCCCC2)cc1	5	136*	-1	/	9
O=C(/C=C/c1ccc(Br)cc1)c1ccc(NC(=O)c2ccco2)cc1	1	9	/	40	48*
CCC(=O)N(C)C[C@H]1Oc2cc(-c3ccccc3C)ccc2S(=O)(=O)N([C@H](C)CO)C[C@H]1C	/	/	/	7	/
COc1ccc(-c2nn(-c3ccccc3)cc2/C=N/Nc2ccc3ccccc3n2)cc1OC	2	-8	-1	/	49*
CCCCN1C(=O)/C(=C/C=C2\SCCN2C)SC1=S	9.8*	92*	11	/	/
CN1[C@@H]2Cn3c(ccc(-c4ccc(F)cc4)c3=O)[C@H]1[C@@H](C(=O)NC1CCCCC1)[C@@H]2CO	/	/	/	-3	/
C[C@@H]1CCCCO[C@H](CN(C)C(=O)NC2CCCCC2)[C@H](C)CN([C@@H](C)CO)C(=O)c2cc(NS(C)(=O)=O)ccc2O1	/	/	/	2	/
SMILES	GAA850 FXN act	MITF TRPM1 HTS	Wnt bcat act	esBAF inh	AHR activator
CN(Cc1ccccc1)Cc1cc(=O)oc2ccccc12	/	/	10	?	/
CCOc1ccc2[nH]c3c(NCCc4ccc(OC)c(OC)c4)ncnc3c2c1	-3	-25	-3	/	22
Cc1cccc(/C=C/c2ccccc2)n1	4	/	46*	51*	/
C[C@@H]1CN([C@@H](C)CO)C(=O)Cc2cc(NC(=O)C3CC3)ccc2O[C@H]1CN(C)C(=O)Nc1ccc2c(c1)OCO2	/	/	/	0	/
COc1ccc(/C=C/C(=O)c2ccc3c(c2)OCO3)c(OC)c1	6	?	0	/	12
COc1ccccc1C(=O)CSc1nccn1C	3	34	5	-1	2
Clc1ccc(C2=Nn3c(nnc3-c3n[nH]c4c3CCC4)SC2)cc1	-2	-29	/	-11	49*
C[C@@H]1CN([C@@H](C)CO)C(=O)c2cccc(NS(=O)(=O)c3cccs3)c2O[C@@H]1CN(C)Cc1ccc2c(c1)OCO2	/	/	/	0	/
